According to PubChem BioAssay AID504773 (Broad Institute, 2011):
Potency and affinity values are given separately.

biological target: Golgi-associated PDZ and coiled-coil motif-containing protein (Homo sapiens) (UniProt Q9HD26); assay: CAL PDZ peptide-binding inhibitors, dose response, biochemical, fluorescence polarization, Cerulean-tagged CAL PDZ, cherry-picks (AID 504773); details: 1 h; series mostly up to 50 µM; activity change, negative = inhibition: at the top concentration;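 further: 0% = DMSO neutral wells and -100% = excess unlabeled competitor peptide wells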

Activity change, negative = inhibition, inactive:
CCOC(=O)C1CCN(C(=O)C2CC(=O)N(c3ccc4c(c3)OCCO4)C2)CC1 (configuration not stated) 12.5%
Cc1ccc(S(=O)(=O)N2CCN(C(=O)c3ccccn3)CC2)cc1 13.7%
Cc1c(C)c2cc3c4c(oc3c(C)c2oc1=O)CCCC4 19.3%
C/C(=N\NC(=O)C(O)c1ccccc1)c1ccc(Cl)s1 (configuration not stated) 5.35%
COc1ccc(NC(=O)c2ccc3c(c2)NC(=O)CO3)cc1OC -10.7%
Cc1ccc(S(=O)(=O)N2CCN(C(=O)N(C)C)CC2)cc1 31.8%
COc1cccc(NC(=O)N2CCCCCC2)c1 21.9%
Cc1ccc(F)cc1N=Cc1c(O)c2ccccc2oc1=O 21.1%
COc1ccc(S(=O)(=O)N2CC(=O)Nc3ccccc32)cc1F 13.2%
CCOCCCNC(=S)N1CCN(c2nc(-c3ccccc3)cs2)CC1 -0.951%
COc1ccc(C(=O)c2ccc(C)cc2)c(OC)c1OC 6.19%
CC(C)CNC(=O)CC1Nc2ccccc2NC1=O (configuration not stated) -8.18%
COc1ccc(C(CNC(=O)COc2ccccc2-c2ccccc2)N2CCOCC2)cc1 (configuration not stated) -0.19%
N#Cc1ccc(CC(=O)c2ccccc2)[nH]c1=O 4.17%
CC1CCCN(C(=O)Cc2cccc3ccccc23)C1 (configuration not stated) 9.32%
c1ccc(C2Nc3ccccc3Oc3ccccc32)cc1 (configuration not stated) 29.6%
COCCCNC(=O)c1cc(S(=O)(=O)N2CCOCC2)ccc1SCc1cccc(OC)c1OC -5.41%
C/C(=C/c1ccccc1)C(=O)N1CCN(c2ccccc2)CC1 10.4%
CCC(=O)N1CCC(C(N)=O)(N2CCCCC2)CC1 -11.6%
O=C(NNC(=O)c1ccc(Cl)c(Cl)c1)c1cccnc1 12.3%
O=C(NCc1cccs1)c1cccn2c(=O)c3sccc3nc12 12.7%
COc1ccc(C(=O)Nc2ccc(S(=O)(=O)N3CCCC3)cc2)cc1[N+](=O)[O-] 10.3%
CCC(=O)c1ccc(N2CCC(C)CC2)c(F)c1 14.7%
COc1ccc(NC(=O)c2cnn(-c3ccccc3)c2C)c(OC)c1 -23.8%
COc1cc(C(=O)NC(C)CCc2ccccc2)cc(OC)c1OC (configuration not stated) 22.9%
CCOC(=O)N1CCN(Cc2nc3c(c(=O)n(C)c(=O)n3C)n2Cc2cccc(C)c2)CC1 15.9%
CCOC(=O)C1(CCOc2ccccc2)CCN(CC(O)CO)CC1 (configuration not stated) -21.3%
CCc1nc2ccccc2c(C(=O)Oc2cccc3cccnc23)c1C 9.12%
CN(Cc1nccn1C)C(=O)c1cc(COc2ccc3ncccc3c2)on1 16.5%
CC1=C(C#N)C(=O)NC(=O)/C1=C\c1ccc(-c2cc(C)c(C)cc2[N+](=O)[O-])o1 24.4%
Cc1cc(/C=C2\SC(=O)N(C)C2=O)c(C)n1-c1ccc(O)cc1 7.87%
CC(=O)Nc1cccc(NC(=O)CSc2nnc(NC(=O)c3ccco3)s2)c1 14.6%
COc1ccc(CN2CN(C3CCCC3)CSC2=S)cc1 13.8%
CCC(=O)Nc1ccc(S(=O)(=O)NCc2ccco2)cc1 -9.94%
CCN(CCCn1c(=S)[nH]c2ccc(N3CCOCC3)cc2c1=O)c1ccccc1 8.28%
CSc1ccccc1NC(=O)c1ccccc1 8.04%
S=C(NCCc1ccccc1)N1CCn2cccc2C1c1cccnc1 (configuration not stated) 22.3%
